Assay outcomes deposited in PubChem BioAssay by National Center for Advancing Translational Sciences (NCATS).
HepG2 viability: counter-screen for TGF-b inhibitors: cytotoxicity in HepG2 cells | AID 588856 | actives 0.76% (n = 410,000) | HepG2 CAGA-GFP viability, ATP luminescence, 18 h | Potency, µM (titrated, usually from 46.1 µM), for the others: at the top dose activity change, negative = cytotoxicity, hits mostly cytotoxic; further: potency means the concentration at half of the fitted maximal effect
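HepG2 CAGA-GFP cells (1000/well, DMEM with 1% FBS) received compound, then TGF-beta at 500 pg/mL final, and were incubated 18 hours at 37 degrees C. Viability was read by CellTiter-Glo luminescence. Media-only wells were set as complete cell-killing and DMSO as no toxicity.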
IL1B secr inh: blocks inflammasome-driven IL-1 beta release | AID 743279 | activity change, % at 57.5 µM | actives 4.7% (n = 360,000) | THP-1 LPS/ATP IL-1B secretion, AlphaLISA, 16 h; active compounds read low; in the data active means activity change below about -50%; inconclusive means mostly about -30% to -49%; further: on the % scale 0 is the no-effect control and ±100 the full control effect
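Secreted IL-1B measured by AlphaLISA bead assay after 16 h compound exposure of THP-1 cells; compounds (final up to 57.5 uM) added 1 h before LPS (250 ng/mL) and ATP (1.25 mM) stimulation; lower signal means less secretion.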
S-ASM inh: blocks human secretory acid sphingomyelinase; P17405; placental ASM, HMU-PC fluorogenic substrate, 60 min; Potency, µM (highest dose often 57.5 µM), without a hit: at the highest dose activity change, negative = inhibition, actives largely listed as inhibitors; actives 0.006% (n = 340,000); AID 504937; further: potency means the concentration at half of the fitted maximal effect
Target sequence (P17405 47-631 limits assumed): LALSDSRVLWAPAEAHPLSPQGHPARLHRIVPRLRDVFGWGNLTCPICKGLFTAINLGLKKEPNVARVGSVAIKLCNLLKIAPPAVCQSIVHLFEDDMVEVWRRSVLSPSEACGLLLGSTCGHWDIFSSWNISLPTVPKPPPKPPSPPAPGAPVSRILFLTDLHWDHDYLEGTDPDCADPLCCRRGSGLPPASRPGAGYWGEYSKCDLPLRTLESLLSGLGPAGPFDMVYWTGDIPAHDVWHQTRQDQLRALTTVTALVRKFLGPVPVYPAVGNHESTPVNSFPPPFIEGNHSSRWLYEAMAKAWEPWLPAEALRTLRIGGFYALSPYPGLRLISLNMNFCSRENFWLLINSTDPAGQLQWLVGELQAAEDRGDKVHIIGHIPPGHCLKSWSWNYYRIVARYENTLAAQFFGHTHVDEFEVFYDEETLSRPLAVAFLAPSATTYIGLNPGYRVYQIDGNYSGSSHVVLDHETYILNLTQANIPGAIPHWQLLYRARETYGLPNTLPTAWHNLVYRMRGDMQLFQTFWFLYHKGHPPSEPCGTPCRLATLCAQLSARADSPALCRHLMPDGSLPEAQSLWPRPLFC
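Human placenta-derived ASM preincubated with compound 10 min at room temperature, then reacted with 9 uM (final) fluorogenic HMU-PC substrate for 60 min at 37 C. Stop solution raises pH to 10; fluorescence read at Ex 386/Em 447 nm.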
DT40 TDP1 CPT: DT40-hTDP1 cell growth loss with CPT; chicken DT40 Tdp1-/-;hTDP1 cells + 20 nM CPT, ATP luminescence, 48 h; Potency, µM (series often up to 46.2 µM), for inactives: at the top dose activity change, negative = growth inhibition, actives largely listed as inhibitors; actives 12% (n = 420,000); AID 686979; further: potency means the concentration at half of the fitted maximal effect; on the % scale 0 is the no-effect control and ±100 the full control effect; nearly all actives have a fitted effect of over 55% in size
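Chicken DT40 Tdp1-/- cells complemented with human TDP1, 400 cells/well, exposed to compounds plus 20 nM camptothecin for at least 48 h at 37 C; viability read as ATP content by CellTiter-Glo luminescence.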
TGFb inhibitor: blocks TGF-b signaling | HepG2 CAGA-GFP TGF-b/SMAD3 reporter, GFP fluorescence, 18 h; TGF-beta stimulated, 500 pg/mL final | Potency, µM (doses to about 46.1 µM), without a hit: top-dose activity, negative = inhibition, most hits filed as inhibitors | actives 1.2% (n = 410,000); further: potency means the concentration at half of the fitted maximal effect; on the % scale 0 is the no-effect control and ±100 the full control effect; nearly all actives have a fitted effect of over 65% in size
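Read-out: total well GFP (ex488/em500-530) summed from mean per-cell fluorescence. Cells: HEPG2 CAGA-GFP, 1% FBS DMEM, 18 h at 37 degrees C with 500 pg/mL final TGF-beta. Unstimulated wells served as the full-inhibition control; stimulated DMSO wells = 0%.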
DT40 TDP1 no CPT: qHTS for Inhibitors of human tyrosyl-DNA phosphodiesterase 1 (TDP1): qHTS in cells in absence of CPT; AID 686978, 2013; Potency, µM (top dose mostly 46.2 µM), without a hit: at the highest dose activity change, negative = growth inhibition, most hits filed as inhibitors; DT40 Tdp1-/- hTDP1 cells, no CPT, ATP luminescence, 48 h; actives 15% (n = 420,000); further: potency means the concentration at half of the fitted maximal effect; on the % scale 0 is the no-effect control and ±100 the full control effect; nearly all actives have a fitted effect of over 55% in size
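Chicken DT40 Tdp1-/- cells stably complemented with human TDP1 were seeded at 400 cells/well with DMSO in place of 20 nM camptothecin. After compound pinning, cells grew at least 48 hr at 37 °C; viability read by CellTiter-Glo luminescence.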
* = called active by the depositor; u = inconclusive; x = not tested or not shown; ! = not confirmed by another sample. Shown are actives, neighbours in structure and some others; about 19% of the full set was active somewhere. Unless noted, the call rests on the fitted dose curve; in most records, active means well fitted curve in the direction sought with a large enough effect; inconclusive means small, poorly fitted or top-dose-only effect, or another doubt; inactive means no such curve, though single readings can be large; an effect the other way counts as inactive or inconclusive.

SMILES	HepG2 viability	IL1B secr inh	S-ASM inh	DT40 TDP1 CPT	TGFb inhibitor	DT40 TDP1 no CPT
O=C(NC1(O)C(=O)c2ccccc2C1=O)c1c(Cl)cccc1Cl	-5%	7	11%	u	18%	26µM*
COc1cccc(NC(=O)c2oc3ccc(S(=O)(=O)N4CCOCC4)cc3c2C)c1	-1%	-10	-7%	15µM*!	4%	13µM*
O=C(CSCc1ccc(F)cc1)N1CCc2c([nH]c3ccccc23)C1c1ccccc1 (stereo not drawn)	-26%	x	x	21µM*	u	15µM*
CCOc1ccccc1NC(=O)CSc1nnc(CCC(=O)Nc2ccccc2F)n1C	-5%	-9	4%	-1%	2%	-6%
COc1ccccc1N1CCN(C(=O)c2cccc(S(=O)(=O)NCc3cccnc3)c2)CC1	-28%	14	0%	16µM*	-29%	u
O=C(Nc1ccc(Oc2ccccc2)nc1)C1CCN(Cc2ccco2)CC1	-10%	-12	11%	-16%	-27%	-26%
COc1ccc(S(=O)(=O)N2CCN(C(=O)C3CCCO3)CC2)cc1 (stereo not drawn)	-4%	2	2%	6%	-29%	-3%
CC(C)CCCC(C)NC(C)C (stereo not drawn)	x	x	x	21%	x	-4%
COC(=O)c1ccc(COc2cccnc2[N+](=O)[O-])cc1	-7%	-6	-2%	-1%	-16%	-25%
C/C(CC(=O)Nc1ccccn1)=N\NC(=O)c1ccc([N+](=O)[O-])cc1Cl	19%	-1	1%	1%	31%	4%
O=C(Oc1ccccc1)N1CCC2(CCCN(c3ccccc3)C2)CC1	x	x	x	0%	x	-20%
COc1ccc([C@H]2C[C@H](n3cc(COC(=O)c4ccccc4)nn3)[C@@H](O)CN2Cc2cccs2)cc1	-4%	-1	x	u	10%	18µM*
O=S(c1ccccc1O)S(=O)c1ccccc1O (stereo not drawn)	-6%	u	-3%	5.8µM*	0%	5.2µM*
COc1cccc(CNC(=O)CCCn2ccc3cc(S(=O)(=O)N4CCCC4)ccc32)c1	-74%	1	-2%	u	-26%	u
COc1ccccc1NC(=O)N1CCC(CN2CCc3ccccc3C2)CC1	-13%	x	x	-18%	-5%	-21%
CN1/C(=C/C(=O)CSc2ccccc2C(=O)O)C(C)(C)c2ccccc21	2%	8	30%	u	-2%	9.2µM*
CCNC(=O)N(CC)C[C@H]1N[C@@](Cc2ccccc2)(C(=O)OC)[C@H]2C(=O)N(Cc3ccccc3)C(=O)[C@@H]12	1%	12	0%	12%	33%	-28%
Cc1c(C(=O)Nc2ccccc2Cl)oc2ccc(S(=O)(=O)N3CCCCCC3)cc12	1%	x	x	5.8µM*	9%	13µM*
CCOC(=O)C1CCN(c2nc3ccccc3nc2C(C#N)C(=O)OC(C)C)CC1 (stereo not drawn)	-2%	-17	14%	16µM*	-2%	12µM*
CCOc1ccc2[nH]c3c(=O)n(CCc4ccc(OC)cc4)cnc3c2c1	-9%	38	12%	0%	-4%	-9%
COc1cccc(NC(=O)CN2C(=O)COc3ccc(S(=O)(=O)N4CCCCCC4)cc32)c1	-21%	-24	-7%	u	u	u
CCc1ccc(-c2nn(Cc3ccccc3)cc2C(=O)NCC2CCCO2)cc1 (stereo not drawn)	-6%	0	1%	u	-18%	-3%
Cc1ccc(C(=O)N(CC(=O)NC2CCCCC2)c2ccccc2C)s1	-18%	-22	1%	u	-20%	23µM*
COc1ccc(C(=O)c2ccc3oc(-c4ccc(OC)cc4)c(-c4ccc(O)cc4)c3c2)cc1	-80%	-19	1%	u	u	9.2µM*
CC1CCCN(C(=O)CN2C(=O)NC(C)(c3ccc4ccccc4c3)C2=O)C1 (stereo not drawn)	5%	-4	-1%	u	17%	u
SMILES	HepG2 viability	IL1B secr inh	S-ASM inh	DT40 TDP1 CPT	TGFb inhibitor	DT40 TDP1 no CPT
CN(C)C(=O)N1CCN(c2nc(-c3ccccc3)cs2)CC1	-46%	-23	0%	u	-16%	u
Cc1c(C(=O)N2CCN(S(=O)(=O)c3cccs3)CC2)oc2ccc(F)cc12	7%	-10	1%	u	6%	16µM*
O=C(Oc1ccccc1)N1CCC2(CC1)CN(c1ccncc1)C2	x	x	x	13µM*	x	10µM*
CC(=O)c1c(C)[nH]c(C(=O)CSc2nnc(C3CCCCC3)n2N)c1C	-11%	15	1%	18µM*	-4%	13µM*
CS(=O)(=O)Nc1cccc(-c2cncnc2-n2ccnc2)c1	x	x	x	5%	x	1%
CCC(=O)N1CCc2cc(OC)c(OC)cc2C1COc1ccccc1OC (stereo not drawn)	-2%	3	0%	u	25%	u
O=C(NC(=S)Nc1c(Cl)cc(Cl)cc1Cl)c1ccccc1	-29%	-1	x	23µM*	-27%	9.2µM*
COc1ccc(OC)c(C(C(=O)NC2CCCCC2)N(C(=O)c2snc(C(N)=O)c2N)c2ccccc2OC)c1 (stereo not drawn)	-21%	12	183%	u	10%	u
Cn1c(NCc2ccco2)nc2c1c(=O)n(Cc1ccc(Cl)c(Cl)c1)c(=O)n2C	3%	u	-21%	u	u	18µM*
Cc1ccc(C(=O)/C=C/c2cn(CN3CCN(C)CC3)c3ccccc23)cc1	-87%	-55*	186%	-22%	u	u
CCOC(=O)[C@H]1[C@H]2COc3ccc(Br)cc3[C@@H]2N2C(=O)CN(Cc3ccccc3)C(=O)[C@@]12C	-5%	-26	-4%	u	u	26µM*
COC(=O)c1cc(CNC(=O)c2ccc(N(C)C)cc2)cc(NC(=O)c2ccccc2Cl)c1	x	x	x	0%	x	-28%
CCN(CC)S(=O)(=O)c1ccc(C)c(NC(=S)NC2CCCCC2)c1	-17%	24	6%	u	-1%	15µM*
